Screening data (PubChem)
E coli Lon inh: inhibits E. coli Lon protease; P0A9M0; purified E. coli Lon protease, fluorescence polarization; inhibition, % at 7.94 µM; 0.42% of 360,000 active; AID 602123; in the data active = inhibition above about 13%, passing the limit was not always enough;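 also: 0% = enzyme with probe and DMSO and 100% = no enzyme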
MCL1-BIM inh: inhibitors of human MCL1 binding to BIM-BH3 peptide; 0.68% of 320,000 active; inhibition, % at 10.9 µM; Q07820; GST-MCL1 / FITC-Bim-BH3 fluorescence polarization; AID 2057;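 active = inhibition above the mean inhibition of all tested compounds plus 3 SD, set per campaign, cut at about 40% in these data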;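 also: 0% = DMSO wells and 100% = unlabeled Bim-BH3 peptide control; higher means more loss of mP so more displacement of Bim peptide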
Target sequence (Q07820 whole entry, looked up): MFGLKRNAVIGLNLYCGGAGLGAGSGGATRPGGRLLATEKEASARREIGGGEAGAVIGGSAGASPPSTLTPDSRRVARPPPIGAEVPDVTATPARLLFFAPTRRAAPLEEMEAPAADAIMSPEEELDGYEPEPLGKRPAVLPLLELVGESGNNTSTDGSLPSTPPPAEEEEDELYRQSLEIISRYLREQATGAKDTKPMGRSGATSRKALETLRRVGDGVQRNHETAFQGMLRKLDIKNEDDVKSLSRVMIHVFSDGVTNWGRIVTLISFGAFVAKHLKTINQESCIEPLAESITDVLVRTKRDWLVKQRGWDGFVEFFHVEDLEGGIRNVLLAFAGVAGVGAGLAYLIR
Bcl-xL primary: blocks human Bcl-xL binding to Bim BH3 peptide. Q07817. GST-Bcl-xL / FITC-Bim BH3 peptide fluorescence polarization. inhibition, % at 10.9 µM. 0.7% of 320,000 active. AID 2129;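 active = inhibition above the mean of all tested compounds plus 3 SD, cutoff set per campaign, cut at about 30% in these data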;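 also: 0% = DMSO wells and 100% = unlabeled Bim-BH3 peptide competitor; inhibitors lower millipolarization by displacing the labeled peptide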
Target sequence (Q07817 whole entry, looked up): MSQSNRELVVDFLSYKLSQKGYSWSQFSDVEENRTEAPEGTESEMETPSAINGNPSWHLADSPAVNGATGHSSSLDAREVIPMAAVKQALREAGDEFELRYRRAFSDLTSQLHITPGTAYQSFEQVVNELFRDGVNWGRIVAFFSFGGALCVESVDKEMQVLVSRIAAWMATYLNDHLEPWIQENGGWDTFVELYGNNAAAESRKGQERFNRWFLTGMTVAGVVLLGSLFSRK
EBV gp42 block: inhibitors of Epstein-Barr virus glycoprotein 42. Q1HVG2. Fluorescence polarization binding assay, mP read-out. inhibition, % (tested at 21.74 µM). 0.42% of 220,000 active; in the data active = inhibition above about 50%
GLD-1 TGE inh: GLD-1-TGE RNA interaction inhibition (C. elegans); AID 2280; purified GLD-1 + fluorescein TGE RNA, fluorescence polarization; 0.44% of 320,000 active; inhibition, % at 5.96 µM; Q17339;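 active = percent inhibition above a per-plate cutoff, the plate mean of test compounds plus 3 SD, cut at about 30% in these data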;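 also: 0% = DMSO wells with GLD-1 and probe and 100% = wells lacking GLD-1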
MEX-5 binding: C. elegans MEX-5 TCR-2 RNA binding activity; activity score (negative = inhibition of binding), % at 10 µM; 0.38% of 300,000 active; Q9XUB2; AID 1832; MEX-5/FITC-TCR2 RNA binding, fluorescence polarization; active compounds read low;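 active = inhibition past about -25% in most replicates, and total fluorescence under double the plate's negative control median, limit read from the data; inconclusive = replicates evenly split on the limit, or fluorescence at least double controls; inactive = too little inhibition in most replicates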;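 also: 0% = DMSO and -100% = 5 µM competing unlabeled TCR2 RNA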
E coli Lon conf: E. coli Lon inhibition confirmation; shares compounds with E coli Lon inh; purified E. coli Lon, fluorescence polarization; inhibition, % at 7.94 µM; 31% of 1,400 active; AID 602230; in the data active = inhibition above about 16%;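 also: 0% = enzyme with probe and DMSO and 100% = no enzyme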
* marks the source's active call; other numbers are inactive results. Rows were chosen to be rich in hits. Some 1.5% of all compounds tested hit in one or more screens of this group.

Screening O=c1[nH]nc(CNc2ccc(C(F)(F)F)cc2)c2ccccc12 returned E coli Lon inh 1.0, MCL1-BIM inh 9.0, Bcl-xL primary 4.7, EBV gp42 block 9.1, GLD-1 TGE inh 2.5 and MEX-5 binding 0.4.
Screening O=C(Cc1cccs1)NCCn1ccc2ccccc21 returned E coli Lon inh 18.7*, MCL1-BIM inh 2.2, Bcl-xL primary -4.7, EBV gp42 block -3.8, GLD-1 TGE inh -5.9, MEX-5 binding 2.6 and E coli Lon conf -4.6.
`Nc1c(N(CCC2=CCCCC2)C(=O)COc2ccc([N+](=O)[O-])cc2)c(=O)[nH]c(=O)n1Cc1ccccc1` gave E coli Lon inh -2.3.
`Cn1c(=O)c2c(-c3ccccc3)n(-c3cccc(O)c3)cc2n(C)c1=O` gave E coli Lon inh 18.2* and E coli Lon conf 6.1.
Cc1ccc(S(=O)(=O)NC(=O)NCc2ccc(Cl)cc2)cc1 was read as E coli Lon inh 15.5*, MCL1-BIM inh 2.8, Bcl-xL primary -1.6, EBV gp42 block -22.9, GLD-1 TGE inh -1.6, MEX-5 binding -1.4 and E coli Lon conf 5.8.
Screening O=C1CCCC/C1=C\Nc1ccc(O)cc1 returned E coli Lon inh 19.5*, MCL1-BIM inh 3.2, Bcl-xL primary 10.3, EBV gp42 block -23.4, GLD-1 TGE inh 15.8, MEX-5 binding 1.6 and E coli Lon conf 4.7.
Cc1cc2nc3c(=O)n(C4CCCCC4)c(=O)[nH]c3nc2cc1N was read as E coli Lon inh 75.1*, EBV gp42 block 141.5* and E coli Lon conf 115.3*.
`O=C(COC(=O)c1ccccc1C(=O)OCC(=O)NCCc1c[nH]c2ccccc12)NCCc1c[nH]c2ccccc12` gave E coli Lon inh 31.6*, MCL1-BIM inh -2.1, Bcl-xL primary 2.9, GLD-1 TGE inh -5.4, MEX-5 binding -2.0 and E coli Lon conf -5.2.
Screening CC(C)C(=O)NNC(=O)c1csc(-c2cccs2)n1 returned E coli Lon inh 25.4*, MCL1-BIM inh 4.9, Bcl-xL primary -0.9, EBV gp42 block -23.6, GLD-1 TGE inh 0.1, MEX-5 binding -8.0 and E coli Lon conf 5.8.
Cc1cc(C)c(Cn2c(=O)n(CCCC(=O)NCc3ccco3)c(=O)c3ccccc32)c(C)c1 was read as E coli Lon inh 17.9*, MCL1-BIM inh -12.3, Bcl-xL primary -1.4, GLD-1 TGE inh -1.3, MEX-5 binding -1.5 and E coli Lon conf -7.1.
COC(=O)Oc1ccc(/C=C/C(=O)OC(C)C)cc1OC(=O)OC was read as E coli Lon inh 7.3, MCL1-BIM inh 11.9, Bcl-xL primary 6.3, EBV gp42 block -10.6, GLD-1 TGE inh 2.7 and MEX-5 binding 1.1.
Screening CCCS(=O)(=O)c1c(S(=O)(=O)CCC)c2c(N)cccn2c1C(=O)c1ccccc1 returned E coli Lon inh -13.7, MCL1-BIM inh -4.8, Bcl-xL primary 8.3, EBV gp42 block 8.4, GLD-1 TGE inh 18.1 and MEX-5 binding -2.5.
For CCc1ccc(NC(=O)N(CCN2CCOCC2)Cc2ccc3c(c2)CCCN3CC)cc1 the results were E coli Lon inh 0.2, MCL1-BIM inh 22.8, Bcl-xL primary 23.8, EBV gp42 block -21.0, GLD-1 TGE inh 1.0 and MEX-5 binding -4.5.
For CN1CC=C2C(C#N)=C(N)C(C#N)(C#N)C(Cc3ccccc3)C2C1 (stereo not given) the results were E coli Lon inh 39.4*, MCL1-BIM inh 128.6*, Bcl-xL primary 117.8*, EBV gp42 block 48.7, GLD-1 TGE inh 68.7*, MEX-5 binding -69.3* and E coli Lon conf 9.3.
Screening O=C(NCCc1nnc2ccc(N3CCCC3)nn12)c1ccccc1 returned E coli Lon inh 18.9*, MCL1-BIM inh -3.1, Bcl-xL primary 0.9, GLD-1 TGE inh -1.2, MEX-5 binding -2.1 and E coli Lon conf -4.0.
For CCOC(=O)c1ccc(NC(=O)CSc2nnc(C)n2-c2ccccc2)cc1 the results were E coli Lon inh 14.2*, MCL1-BIM inh 10.8, Bcl-xL primary 5.0, EBV gp42 block -10.8, GLD-1 TGE inh 0.0, MEX-5 binding -0.5 and E coli Lon conf 7.8.
Screening COc1cc(-c2cc3nc(NCc4cccs4)ccn3n2)cc(OC)c1OC returned E coli Lon inh -3.0.
For COc1ccc([C@H]2CC(=O)C=C(c3ccc(OC)nc3)C2)cc1 the results were E coli Lon inh -1.3, MCL1-BIM inh 2.7, Bcl-xL primary -3.5 and GLD-1 TGE inh -0.8.
`CCOC(=O)[C@@H]1[C@H]2COc3cc(OC)ccc3[C@H]2N2C(=O)N(c3cccc(Cl)c3)C(=O)[C@]12C` gave E coli Lon inh 10.3, MCL1-BIM inh 0.0, Bcl-xL primary 3.6, GLD-1 TGE inh -0.6 and MEX-5 binding 0.4.
`CCN1CCc2c(C#N)c(N3CCOCC3)nc(NCc3ccccc3)c2C1` gave E coli Lon inh -3.5 and MEX-5 binding -1.0.
CCc1c(C)[nH]c2ccc(OC)cc2c1=S was read as E coli Lon inh -0.9 and EBV gp42 block -29.7.
For NC(=S)N/N=C/c1coc2ccc(Cl)cc2c1=O the results were E coli Lon inh 13.1*, MCL1-BIM inh 9.2, Bcl-xL primary 1.6, EBV gp42 block 20.9, GLD-1 TGE inh 9.1, MEX-5 binding 0.1 and E coli Lon conf 23.8*.
For CC(=O)N1CCN(C(=O)c2cc(-c3cccc4ccccc34)nc3ccccc23)CC1 the results were E coli Lon inh -10.8, MCL1-BIM inh 2.4, Bcl-xL primary 1.5, GLD-1 TGE inh 2.8 and MEX-5 binding 0.9.
Screening O=C(Cc1c(O)c2ccccc2[nH]c1=O)NCc1cccc(F)c1 returned E coli Lon inh -0.5, MCL1-BIM inh 3.5, Bcl-xL primary 4.5, GLD-1 TGE inh -3.0 and MEX-5 binding 3.2.
Screening COc1ccc([N+](=O)[O-])cc1NC(=O)C(C)c1ccccc1 (stereo not given) returned E coli Lon inh 21.8*, MCL1-BIM inh 8.8, Bcl-xL primary 1.1, EBV gp42 block -7.8, GLD-1 TGE inh 1.8, MEX-5 binding -1.6 and E coli Lon conf -0.7.
CC(=O)Oc1ccc(N2C(=O)c3cccc4c([N+](=O)[O-])ccc(c34)C2=O)cc1 was read as E coli Lon inh 14.8, MCL1-BIM inh 14.7, Bcl-xL primary 16.9, GLD-1 TGE inh 20.1 and MEX-5 binding 0.1.
